# Out of some 43,000 compounds screened, about 830 (1.9%) were called active. Inconclusive results (about 30%) are left out. The calls were made as follows: active = clear falling dose curves in both reporters; inconclusive = both reporters move, but less clearly or upward; inactive = either reporter flat; the % is the NLuc reporter signal. Many of the other results were omitted from the sample, so actives are more common in it than they were.
# Test: Cell-based coincidence reporter assay to measure PMP22 gene transcription in S16 Pmp22-F2sN cells - Primary screen
# Details: S16 Pmp22-F2sN Schwann cells (luciferase reporters placed in the Pmp22 gene), FLuc/NLuc coincidence luminescence, 24 h; series mostly up to 57.5 µM; activity change, negative = inhibition: at the top concentration
# Description: Assay Provider: Jim Inglese Ph.D. National Center for Advancing Translational Science, National Institutes of Health, Rockville, MD CMT is a heterogeneous group of neurological disorders that affect approximately 1 in 2,500 people. In particular, the most common form of CMT, CMT1A is genetically linked to the duplication of the PMP22 gene which leads to Schwann cell overexpression, thus manifesting itself as a typical case of dose-sensitive diseases. To identify small molecule compounds that can mediate the expression of PMP22 we developed a phenotypic assay screening strategy by utilizing genome editing techniques to construct Schwann cell lines containing novel reporter technology to monitor the transcriptional or translational regulation of PMP22. For high sensitivity we use a bioluminescent reporter system embedded in the 3' UTR of the PMP22 gene (S16(c9) Pmp22-F2sN) to identify compounds that inhibit gene expression. […] We can further discriminate the effect of all transcriptionally active molecules on PMP22 translation or stability with an assay that incorporates a short NLuc peptide (HiBiT) at the C-terminus of expressed PMP22 (S16(f8) PMP22-HiBiT) allowing alpha complementation and luminescence detection of membrane-associated PMP22 protein. These assays were screened against the NCATS Sytravon Library Collection. Miniaturization of these assays to 1536-well plate format for quantitative high throughput screening (qHTS) yielded rich data sets immediately from the qHTS assay (S16(c9) Pmp22-F2sN), when compared with data from a cell viability assay (Cell TiterGlo) to identify compounds that decreased the output signals through cellular toxicity to streamline the selection process of actives for subsequent characterization using the HiBiT assay (S16(f8) PMP22-HiBiT).
# Cell-based coincidence reporter assay to measure PMP22 gene transcription in S16 Pmp22-F2sN cells PROTOCOL TABLE (format as described by Inglese J, Shamu CE and Guy RK. 2007) SEQUENCE No. (e.g., 1, 2, 3, etc.); […] (e.g., Cells, Incubation, Reagent, etc.); VALUE and DESCRIPTION. 1. Cells. Add 500-1,000 cells in 4 uL in growth media (DMEM High Glucose, No Phenol Red media + 10% heat-inactivated FBS + 1% Pen/Strep supplemented media) per well into Greiner 1536-well white/solid bottom high base, TC-treated plates. 2. Compounds. Library compounds and controls added at 23nL per well, transferred by Pin Tool. 3. Incubation. Incubate plates at 37C, 5% CO2, 95% RH for 24 h. 4. Reagent. Add 3.5uL Nano-Glo Dual-Luciferase Reporter Assay System reagent 1: Lysis and FLuc reagent per well of Greiner 1536-well plates. 5. Incubation. Incubate plates at room temperature for 10 min., protect from light. 6. Detector. FLuc luminescence measured using CCD-based camera (Viewlux). 7. Reagent. Add 3.5uL Nano-Glo Dual-Luciferase Reporter Assay System reagent 2: Stop&Glo reagent per well of Greiner 1536-well plates. 8. Incubation. Incubate plates at room temperature for 10 min., protect from light. 9. Detector. NLuc luminescence measured using CCD-based camera (Viewlux). NOTES (numbers refer to Sequence numbers above; values are from representative experiments) 6. Luminescence Read #1 (FLuc): Clear filter; Exposure = 10 sec, Gain = High, Speed = Slow, Binning = 2X 9. Luminescence Read #2 (NLuc): Clear filter; Exposure = 1 sec, Gain = High, Speed = Slow, Binning = 2X REFERENCES: 1. Inglese J, Shamu CE and Guy RK, Reporting data from high throughput screening of small molecule libraries, Nature Chemical Biology, 2007, 3(8): 438-441. doi.org/10.1038/nchembio0807-438 2. Yasgar A, Shinn P, Jadhav A, Auld DS, Michael S, Zheng W, Austin CP, Inglese J and Simeonov A, Compound Management for Quantitative High-Throughput Screening. J. Assoc. Lab. Auto., 2008, 13: 79-89. doi: 10.1016/j.jala.2007.12.004
# % is scaled to controls: 0 for no effect and ±100 for the full control effect; potency is read from the fitted curve at half-maximal effect.
Compound,"activity change, negative = inhibition",Potency
CCC(C(=O)Nc1cccc(-c2nc3cccnc3s2)c1C)c1ccccc1 (centres undefined),-37.5% (inactive),
CCOc1ccccc1NC(=O)Cn1nnc(C(=O)Nc2ccc(C)c(C)c2)c1N,-12.8% (inactive),
CCc1cnc2c(c1SCC(=O)N1CCC(C)CC1)c(=O)n(C)c(=O)n2C,-1.6% (inactive),
CCN(CC)C(=O)CSc1nc2ccsc2c(=O)n1Cc1ccccc1Cl,-22.1% (inactive),
O=C(CCc1nc(CN2CCN(S(=O)(=O)c3ccc(F)cc3)CC2)no1)N1CCCCC1,-12.7% (inactive),
COc1cc(C(=O)NCCc2csc3nc(-c4ccccc4C)nn23)cc(OC)c1OC,44.6% (inactive),
COC(=O)c1c(NC(=O)CCCOc2ccccc2)sc2c1CCC(C)C2 (centres undefined),7.02% (inactive),
Cc1cccc(Nc2cc(C)nc(-n3nc(C)cc3C)n2)c1,,9.15 µM (active)
CCOC(=O)c1ccc(NC(=O)c2nc(SCc3ccc(F)cc3)ncc2Cl)cc1,-29.1% (inactive),
Cc1ccc(C)c(N2CCN(Cc3nnc(-c4ccccc4)o3)CC2)c1,-22.9% (inactive),
COc1cc2c(cc1OC)C(COc1ccc(F)cc1)N(C(=O)c1ccccc1F)CC2 (centres undefined),0.344% (inactive),
COc1ccc(N2CCN(Cc3nc4c(c(=O)[nH]c(=O)n4C)n3Cc3ccc(Cl)cc3)CC2)cc1,-16.2% (inactive),
CCOC(=O)c1scc(-c2ccccc2)c1S(=O)(=O)Nc1ccccc1F,-0.485% (inactive),
CCOc1ccc(N(Cc2ccccc2)C(=O)c2nc(S(C)(=O)=O)ncc2Cl)cc1,,1.5 µM (active)
CCCS(=O)(=O)c1ncc(Cl)c(C(=O)Nc2scc(-c3ccccc3)c2C(=O)OCC)n1,,5.97 µM (active)
CC1=C(C(=O)OCc2ccc(C)cc2)C(c2ccccc2Cl)CC(=O)N1 (centres undefined),14% (inactive),
CSc1oc(-c2cccs2)nc1S(=O)(=O)c1ccc(Br)cc1,49.8% (inactive),
Cc1cccc(Nc2nc(C)nc(N)c2S(=O)(=O)c2ccccc2)c1,-24.8% (inactive),
Cc1cccc(NC(=O)CSc2nc(-c3ccco3)cc(C(F)(F)F)n2)c1C,-2.59% (inactive),
CCN(CCCNC(=O)c1c(C)oc2ncn(CC(C)C)c(=O)c12)Cc1ccccc1,-18.5% (inactive),
CCn1cc(C(=O)NCc2ccc(C)cc2)c(=O)c2cc(S(=O)(=O)N3CCc4ccccc4C3)ccc21,0.357% (inactive),
COc1ccc(CCNc2nc(-c3ccc(F)cc3)cc(C(F)(F)F)n2)cc1OC,-5.08% (inactive),
COc1cccc(CNC(=O)c2nnn(CC(=O)Nc3cc(Cl)ccc3C)c2N)c1,-26.4% (inactive),

Compound,"activity change, negative = inhibition",Potency
CCOC(=O)c1ccc(N2C(=O)c3n[nH]c(C)c3C2c2ccc(O)c(OC)c2)cc1 (centres undefined),,7.51 µM (active)
O=C(c1ccc(C(F)(F)F)cc1)N1CCC(c2nc(-c3ccc(S(=O)(=O)N4CCCC4)cc3)no2)CC1,,14.2 µM (active)
Cc1cc(-c2ccccc2)n2nc(-c3ccccc3)cc2n1,24.1% (inactive),
CCOC(=O)Cc1ccc(NC(=O)Nc2c[nH]c(=O)[nH]c2=O)cc1,8.78% (inactive),
Cc1ccc(CNC(=O)c2c(O)nc3c(C)cccn3c2=O)cc1,25.4% (inactive),
Cc1c(Cl)cccc1NC(=O)N1CCN(C(=O)c2nsc3ccccc23)CC1,6.76% (inactive),
CCCCOc1ccc(CN2C(=O)C(=O)c3cc(Br)cc(C)c32)cc1OC,,4.5 µM (active)
COc1ccccc1CNC(=O)Cn1nc(C)c2nn(-c3ccc(Cl)cc3)c(C)c2c1=O,-3.87% (inactive),
CCC(=O)N1CCc2cc(Br)cc(S(=O)(=O)CCC(=O)N3CCN(c4ccc(F)cc4)CC3)c21,-7.19% (inactive),
CCCn1c2ccccc2c2cnn(CC(=O)NCCCOC(C)C)c(=O)c21,-4.77% (inactive),
CCc1ccc(C2CC(=O)c3c([nH]c(C(=O)OCc4ccc(C)cc4)c3C)C2)cc1 (centres undefined),,10 µM (active)
Cc1ccc(NC(=O)CN2c3ccccc3S(=O)(=O)c3ccccc32)cc1F,6.49% (inactive),
CC1CCN(S(=O)(=O)c2ccc3c(c2)N(CC(=O)NCCc2ccccc2)C(=O)CO3)CC1,-25.2% (inactive),
Cc1cc(C)nc(NS(=O)(=O)c2ccc(NC(=O)c3cc(=O)c4ccc(C)c(C)c4o3)cc2)n1,-33.5% (inactive),
CCOc1ccc(N(CC)C(=O)C2CCN(S(=O)(=O)c3cccc4nonc34)CC2)cc1,-35.2% (inactive),
Cc1ccc(Nc2nc3ccccc3nc2-n2nc(C)cc2C)c(Cl)c1,-3.07% (inactive),
O=c1c2cccnc2n(Cc2cccc(F)c2)c(=O)n1Cc1ccccc1Cl,14.6% (inactive),
CC(=O)Nc1cc(C(=O)NCc2ccc(F)cc2)ccc1Sc1ccc(F)cc1,-18.1% (inactive),
CCOCCCNC(=O)c1cc2c(=O)n3ccccc3nc2s1,-12.9% (inactive),
NC(=O)CSc1nc2c(oc3ccccc32)c(=O)n1Cc1ccccc1,-17.2% (inactive),
Cc1ccc(NC(=O)Cn2cnc3nc4c(cc3c2=O)CCCC4)cc1Cl,23.1% (inactive),
CCn1c(C(=O)Nc2cc(Cl)ccc2C)cc2sc(Cl)cc21,-32.4% (inactive),
COc1cc(C)ccc1OCCSc1nc2ccc(NC(=O)c3ccc(C)cc3)cc2s1,-8.04% (inactive),

Compound,"activity change, negative = inhibition",Potency
CCC1=Nc2cc(C(=O)NCCCOC(C)C)ccc2Sc2ccc(C)cc21,,8.54 µM (active)
COc1cccc(NC(=O)N2CCN(C(=O)c3nsc4ccccc34)CC2)c1,-15.2% (inactive),
CC(CNC(=O)c1nnc(Cc2cccc(F)c2)o1)c1ccccc1 (centres undefined),-15.6% (inactive),
Cc1cc(F)ccc1NC1(c2ccccc2)C(=O)c2ccccc2C1=O,-17.3% (inactive),
COc1ccc(N2CCN(C(=O)c3c(C)oc4nc(C)nc(N5CCCC5)c34)CC2)cc1,-27.4% (inactive),
COc1ccc(C)cc1N(C)C(=O)c1c(C)oc2ncnc(N3CCOCC3)c12,-13.9% (inactive),
CCOC(=O)C1CCN(c2ncnc3c2c(-c2ccccc2)cn3-c2cccc(C)c2)CC1,29.9% (inactive),
Cc1ccccc1CNC(=O)CSc1nnc(C)c2c(C)n(-c3ccccc3)nc12,,16.8 µM (active)
CCC(=O)N1CCc2cc(S(=O)(=O)NC(CC(C)C)C(=O)NCCc3cccc(C)c3)ccc21 (centres undefined),7.22% (inactive),
O=C(CCc1nc(CN2CCN(S(=O)(=O)c3ccc(Cl)cc3)CC2)no1)N1CCCCC1,-9.23% (inactive),
COc1ccccc1Nc1c2c(nc3ccc(NC(=O)/C=C/c4cc(OC)c(OC)c(OC)c4)cc13)CCCC2,,6.04 µM (active)
COc1ccc(OC)c(-n2nnc(-c3nc(-c4cc(OC)c(OC)c(OC)c4)no3)c2C)c1,-0.737% (inactive),
Cc1ccc(CCNC(=O)c2nnc(Cc3cccc(F)c3)o2)cc1,-14.3% (inactive),
COc1cc(C(=O)N2CCC(c3ccncc3)CC2)cc(OC)c1OC,-7.79% (inactive),
Cc1ccc(C)c(S(=O)(=O)n2nc(C)c(S(=O)(=O)N3CCC(C)CC3)c2C)c1,-0.0168% (inactive),
Cc1nnc(C)n1-c1ccc(C(=O)Nc2cccc(Br)c2)cc1,23.7% (inactive),
Cc1ccc(-c2noc(CSc3nnc(-c4ccc(Cl)cc4)n3C)n2)cc1,-54.7% (inactive),
Cc1ccccc1CNC(=O)C(=O)NCC(c1cccs1)S(=O)(=O)c1cccs1 (centres undefined),-27.5% (inactive),
Cc1ccc2ncc(C(=O)Nc3ccc(OC(F)(F)F)cc3)c(=O)n2c1,-9.44% (inactive),
COc1ccc(NC(=O)C2CCN(c3ccc(Sc4ccc(C)cc4)nn3)CC2)c(OC)c1,-27.1% (inactive),
CCOc1ccc(N(CC)C(=O)c2noc3c2COc2ccc(C)cc2-3)cc1,-28.9% (inactive),
COc1ccc(CNC(=O)C2=Cc3cccc(OC)c3OC2)cc1OC,3.11% (inactive),
O=C(CCS(=O)(=O)c1ccccc1)N(Cc1cccnc1)c1nc2c(F)cccc2s1,,10.6 µM (active)

Compound,"activity change, negative = inhibition",Potency
CCc1ccc(S(=O)(=O)n2ccnc2)cc1,0.251% (inactive),
Cc1c(Cl)cccc1NC(=O)Cn1cc(C(=O)c2cccs2)c2ccccc21,,8.91 µM (active)
COc1ccccc1CCNC(=O)c1cccn1-c1nnc(N2CCCCC2)s1,-23.5% (inactive),
COc1cccc(C(=O)N(Cc2cccc(Cl)c2)Cc2ccco2)c1,-23.2% (inactive),
COc1ccc(NC(C)=O)cc1NC(=O)CN1CCN(c2ccc(F)cc2)CC1,4.65% (inactive),
COc1ccc(C(=O)COC(=O)CCCC(=O)Nc2cc(C(F)(F)F)ccc2Cl)cc1,3.27% (inactive),
CCOc1ccc(NC(=O)c2c(NC(=O)Cc3ccccc3)sc3c2CCC(C)C3)cc1 (centres undefined),,18.9 µM (active)
CCc1ccccc1NC(=O)Cc1cn(C)c2ccccc12,-23.8% (inactive),
O=C(CSc1nccn1Cc1ccc(F)cc1)NCc1ccccc1,0.174% (inactive),
O=C(Nc1ccc(F)cc1F)c1cnn(-c2ccc(F)cc2)c1-n1cccc1,1.78% (inactive),
COc1ccc(NS(=O)(=O)c2cc3c(cc2C)N(C(C)=O)CCO3)cc1,-6.59% (inactive),
COc1ccc(-c2cc(C(=O)NCc3cc(OC)c(OC)c(OC)c3)[nH]n2)cc1,-8.61% (inactive),
COc1cccc(C(=O)Nc2ccc3nc4n(c(=O)c3c2)CCCCC4)c1,-16.8% (inactive),
CC(=O)N1CCCc2cc(S(=O)(=O)N3CCCC(C(=O)NCc4ccc(Cl)cc4)C3)ccc21 (centres undefined),-50.4% (inactive),
CCc1ccc(NC(=O)c2cc(S(=O)(=O)N3CCCC(C)C3)cn2C)cc1 (centres undefined),-12.6% (inactive),
CC(C)(C)c1ccc(C(=O)NCC(c2ccco2)S(=O)(=O)c2ccc(F)cc2)cc1 (centres undefined),,15.8 µM (active)
Cc1ccccc1C(=O)Nc1sc2c(c1C(=O)N1CCC(C)CC1)CCCC2,-10.7% (inactive),
CCOC(=O)c1sc(NC(=O)/C=C/c2ccc(C(C)C)cc2)c(C(=O)OCC)c1C,-30.7% (inactive),
COc1cccc(C(=O)NC2(C(F)(F)F)C(=O)Nc3c2c(=O)[nH]c(=O)n3-c2ccc(C)cc2)c1 (centres undefined),-20.3% (inactive),
CCC(C)c1ccc2oc(-c3ccc(NC(=O)c4cc5ccccc5o4)cc3)nc2c1 (centres undefined),-12.1% (inactive),

# — PubChem BioAssay AID1508649 (National Center for Advancing Translational Sciences (NCATS), 2021)
